Among all 360,000 compounds or so, about 11,000 (3.1%) were called active. Inconclusive results (about 4%) are left out. The entries come from a sample that favours actives as a whole. A number with no mark means an inactive call. Calls follow the shape of the dose curve; as a rule, active = well fitted inhibition curve with a large enough effect; inconclusive = small, poorly fitted or top-dose-only effect; inactive = no such curve, though single readings can be large or run the other way.

The results in this text go back to PubChem BioAssay AID485364 (National Center for Advancing Translational Sciences (NCATS), 2010).
% is scaled to controls: 0 for no effect and ±100 for the full control effect; potency is read from the fitted curve at half-maximal effect.

The target of the assay is Schistosoma mansoni thioredoxin glutathione reductase (TGR) (UniProt Q962Y6). In words: qHTS Assay for the Inhibitors of Schistosoma Mansoni Peroxiredoxins. Also: nearly all actives have a fitted effect of over 60% in size. The conditions noted are these: purified TGR, DTNB reduction, TNB absorbance 405 nm; series mostly up to 114 µM; activity change, negative = inhibition: at the top concentration. The procedure, abridged: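 First, TGR (20 nM dispensed) and NADPH were mixed with compound. Second, a 15 min room-temperature incubation followed. Third, further NADPH and then DTNB were added to start the reaction. Finally, TNB absorbance was monitored kinetically.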
A general note: qHTS replaces the single test concentration by a dilution series.
Regarding `Oc1ccc2ccccc2c1N=Nc1nccs1`, the Potency is 17.8 µM (active).

Consider `Cc1ccc(-c2csc3nnc(SCC(=O)NCc4ccco4)n23)cc1`, for which the “activity change, negative = inhibition” value is -32.7%.

As to `COc1ccc(C2/C(=C(/O)c3ccc(OC(C)C)cc3)C(=O)C(=O)N2CCCN2CCOCC2)cc1` (configuration not stated), the Potency is 20 µM (active).

On to `COc1ccc(C(=O)CSc2nnc(COc3ccccc3)n2Cc2ccco2)cc1`, for which the Potency was 39.8 µM (active).

Take `Cc1nn2c(c1-c1ccccc1)N=C(c1ccco1)CC2c1ccccc1` (configuration not stated): the Potency was 10 µM (active).

In the case of `CCN(CC)CCNC(=O)c1cc2c(=O)oc3ccc(C)cc3c2s1`, the “activity change, negative = inhibition” value is 11.6%.

Consider `COC(=O)c1ccc(CSc2nnc(N)s2)o1`, for which the “activity change, negative = inhibition” value is 0.472%.

Turning to `CC(C)(C)c1ccc(/C=C/C(=O)NC2CCS(=O)(=O)C2)cc1` (configuration not stated), the “activity change, negative = inhibition” value was 12.1%.

On to `COc1ccc(OCC(=O)OCCN(C)C)cc1`, for which the “activity change, negative = inhibition” value was -8.28%.

For `Cc1ccc2c(=O)cc(C(=O)Nc3sc4c(c3C(=O)NCc3cccnc3)CCCC4)oc2c1`, the “activity change, negative = inhibition” value was 5.7%.

As for `Cc1ccc(N(Cc2cc3ccccc3[nH]c2=O)C(=O)c2cccs2)cc1`, the “activity change, negative = inhibition” value was -7.78%.

Turning to `O=C(COc1ccccc1)OCc1cc(=O)n2nc(-c3cccs3)sc2n1`, the “activity change, negative = inhibition” value is 0.151%.

Take `O=S(=O)(c1ccc(Br)cc1)c1nc(-c2ccccc2)oc1NCc1cccnc1`: the “activity change, negative = inhibition” value is 2.3%.

Regarding `O=C(Nc1ncc2c(n1)-c1ccccc1OC2)c1ccc(Cl)cc1`, the “activity change, negative = inhibition” value was -18.3%.

With `Cc1c(C(=O)O)cccc1-n1c(C)cc(/C=C2\C(=O)NC(=O)N(c3ccc4c(c3)OCO4)C2=O)c1C`, the Potency is 14.1 µM (active).

Turning to `CC1CN(S(=O)(=O)c2ccc(C(=O)Nc3sccc3C(N)=O)cc2)CC(C)O1` (configuration not stated), the “activity change, negative = inhibition” value was -7.24%.

As to `Cc1ccc(NC(=O)Nc2sc3nc4n(c(=O)c3c2C)CCC(C)CC4)c(Cl)c1` (configuration not stated), the “activity change, negative = inhibition” value is 4.36%.

As to `O=C(NN1C(=O)C2C3C=CC(O3)C2C1=O)c1ccccc1` (configuration not stated), the Potency was 20 µM (active).

Take `COc1ccc(C(=O)Nc2nonc2-c2ccc(OC)c(OC)c2)cc1Cl`: the “activity change, negative = inhibition” value is -0.679%.

Turning to `CCCCOC(=O)CNc1nnc(SCC(=O)OCC)[nH]c1=O`, the Potency is 14.1 µM (active).

With `O=C(NNS(=O)(=O)Cc1ccccc1)c1ccc([N+](=O)[O-])cc1`, the “activity change, negative = inhibition” value was 1.83%.

Regarding `COC(=O)c1cc(NC(=O)CCc2c(C)nc3c4c(C)cc(C)nc4nn3c2C)cc(C(=O)OC)c1`, the “activity change, negative = inhibition” value was -4.76%.

Consider `Cc1ccc(S(=O)(=O)n2cnc3ccccc32)c(C)c1`, for which the “activity change, negative = inhibition” value is -18.3%.

Consider `O=C(NC1CCCCC1)C1c2ccccc2C(=O)N1Cc1ccco1` (configuration not stated), for which the Potency is 39.8 µM (active).

On to `O=Cc1c(Nc2ccccc2Cl)nc2ccccn2c1=O`, for which the Potency was 10 µM (active).

For `CCCCc1nn2c(=O)cc(COC(=O)c3cccc(NC(=O)COc4ccccc4)c3)nc2s1`, the “activity change, negative = inhibition” value is -9.99%.

With `CC1CCCN(CC(O)COCc2ccccc2)C1` (configuration not stated), the “activity change, negative = inhibition” value is 1.25%.

`O=C(Nc1cccc([N+](=O)[O-])c1)N1CCc2ccccc2C1`: the “activity change, negative = inhibition” value is -15.1%.

For the compound `CCOc1cnc(-c2c(-c3ccccc3Cl)noc2C)o1`, the “activity change, negative = inhibition” value is -5.55%.

For `CCOC(=O)C1CCCN(C(=O)c2ccc(CS(=O)(=O)c3ccc(Br)cc3)o2)C1` (configuration not stated), the Potency is 20 µM (active).

In the case of `Cc1ccc(Sc2cc(C(=O)c3ccccc3C(=O)O)ccc2[N+](=O)[O-])cc1`, the “activity change, negative = inhibition” value is -7.05%.

Regarding `CCOC(=O)c1ccc(NC(=O)CC2C(=O)N(c3cccc(OC)c3)C(=O)N2C2CCCCC2)cc1` (configuration not stated), the “activity change, negative = inhibition” value is 6.04%.

Regarding `CCc1ccc(Nc2nn3c(=O)c4cc5c(cc4nc3s2)OCO5)cc1`, the “activity change, negative = inhibition” value is -4.94%.

Consider `O=c1[nH]c(O)c(C=Nc2cc(F)cc(F)c2)c(=O)[nH]1`, for which the “activity change, negative = inhibition” value is -25.8%.

For `CCc1cccc(C)c1NC(=O)CSc1nnc(-c2ccco2)n1N`, the “activity change, negative = inhibition” value is 1.38%.

Consider `CCCC(NS(=O)(=O)c1ccc(OC)cc1)C(=O)O` (configuration not stated), for which the “activity change, negative = inhibition” value is 1.05%.

`COc1ccc(CN2CCC(n3nccc3NC(=O)CCCc3ccccc3)CC2)cc1C`: the “activity change, negative = inhibition” value was 5.46%.

Turning to `Cc1ccc2nc(SCC(=O)Nc3cccc4ccccc34)nc(=O)n2c1`, the “activity change, negative = inhibition” value is 2.28%.

`O=C(c1ccco1)N(Cc1nc2ccccc2c(=O)[nH]1)C1CCCC1`: the “activity change, negative = inhibition” value is -35.5%.

As to `O=C(NC(=S)Nc1cccc2c(O)cccc12)c1cccc(Br)c1`, the “activity change, negative = inhibition” value was -23.3%.

With `O=S(=O)(NCCS(=O)(=O)N1CCN(c2ccccc2)CC1)c1ccc(Cl)cc1`, the “activity change, negative = inhibition” value is -1.31%.

With `COc1ccc(C)cc1NC(=O)CCc1c(C)nn(-c2ccc(N3CCOCC3)nn2)c1C`, the “activity change, negative = inhibition” value is -3.54%.

For `CCOC(=O)Cn1c(=O)n(-c2ccccc2OC)c2nc(-c3cccc(F)c3)nc(C(N)=O)c21`, the “activity change, negative = inhibition” value was 0.122%.

Turning to `O=C(NCC(c1ccco1)S(=O)(=O)c1cccs1)c1ccc(F)cc1` (configuration not stated), the Potency is 7.08 µM (active).

For `O=C(CSc1ccc(-c2ccc(F)cc2)nn1)Nc1ccc2c(c1)OCCO2`, the “activity change, negative = inhibition” value is 7.31%.

Regarding `COc1ccc(CNC(=O)CS(=O)Cc2nc(-c3cccc(C)c3)oc2C)cc1` (configuration not stated), the “activity change, negative = inhibition” value was -27.5%.

Turning to `CN(C)CC1Oc2ccccc2OC1(O)c1ccccc1` (configuration not stated), the Potency is 0.355 µM (active).

`Cc1ccc(/C=C(\C#N)C(=O)Nc2cc(C)ccc2C)cc1`: the “activity change, negative = inhibition” value was 9.44%.

Turning to `COc1ccc(C2CC(c3cccs3)=NN2c2ccc(F)cc2)cc1OC` (configuration not stated), the Potency was 56.2 µM (active).

Turning to `COc1cc(/C=N/NC(=S)Nc2cccnc2)cc(OC)c1O`, the “activity change, negative = inhibition” value is -21.6%.

Take `O=C(N/N=C/c1ccc(Br)o1)c1cncc(Br)c1`: the “activity change, negative = inhibition” value was 2.4%.

Consider `CCOc1ccc(N(Cc2ccccc2)C(=O)c2nc(SCC)ncc2Cl)cc1`, for which the “activity change, negative = inhibition” value was 8.83%.

`CC(=O)N1CCCc2cc(S(=O)(=O)N3CCC(C(=O)NC4CCCCC4)CC3)ccc21`: the “activity change, negative = inhibition” value was 5.19%.

`COc1cccc2c1cc1c(=O)n(CC(=O)N3CCN(c4cccc(Cl)c4)CC3)nc(C)n12`: the “activity change, negative = inhibition” value is -1.68%.

Regarding `Cc1cc(C)n2nc(SCC(=O)NC(=O)NCc3ccco3)nc2n1`, the “activity change, negative = inhibition” value was -35.8%.

On to `C[C@@]12C(=O)N(c3cccc(Br)c3)C(=O)N1[C@H](c1ccc(Cl)cc1)[C@@H]1C(=O)N(C3CCCCC3)C(=O)[C@@H]12`, for which the “activity change, negative = inhibition” value is -24.8%.

Regarding `CC1CCC(NS(=O)(=O)c2ccc3c(c2)n(C)c(=O)c(=O)n3C)CC1` (configuration not stated), the “activity change, negative = inhibition” value was 6.06%.
